Experimental data as given in the supplement of paper PMC9948646.
Values without a mark were called inactive.

test system: gramicidin D channels in DC22:1PC lipid vesicles (bilayer-modifying potency); experiment: initial Tl+ fluorescence quench rate relative to no-drug control (NormRate, gramicidin monomer-dimer shift) (ratio (fold of control)); higher = stronger bilayer-modifying effect (equilibrium shifted toward conducting dimers), active = 1.5 or more; conditions: 10 µM; lipid concentration 50 µM; temperature: 25 °C
Procedure: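 Stopped-flow fluorescence quench assay: ANTS-loaded DC22:1PC large unilamellar vesicles doped with gramicidin D (1:2000), 50 µM lipid, equilibrated 10 min with 10 µM drug (0.1% DMSO), mixed with Tl+ quench buffer at 25°C. Initial quench rate (Tl+ influx) was fitted with a modified stretched exponential and normalised to the no-drug control rate (NormRate); duplicates from two independent LUV preparations (triplicates for 7 drugs).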

SMILES	initial Tl+ fluorescence quench rate
CNC(=O)c1nn(C)c2c1C(C)(C)Cc1cnc(Nc3ccc(N4CCN(C)CC4)cc3)nc1-2	1.04
C[C@H]1CCCCN1C(=O)NCCc1coc(-c2ccc(F)cc2)n1	1.06
Cc1cc(C(=O)Nc2cnn(Cc3ccc(Cl)cc3Cl)c2)no1	1.1
COc1ccc(CN2CCOc3ccc([C@@](C)(O)CN(C)C)cc3C2)cc1C	1.2
COc1cc(C2=NCCN2)ccc1-n1cc(-c2cccc(C3=NCCN3)c2)nn1	1.15
Cc1ccc(NC(=O)c2nc[nH]c2C(=O)Nc2nc3ccccc3[nH]2)c(C)c1	1.88 (active)
O=C(Nc1c(O)cccc1-c1nc2c(C(=O)O)cccc2o1)c1cc(-c2ccccc2)on1	1.35
COc1ccccc1CNC(=O)c1cc(C2CC2)nc2c1cnn2C(C)C	1.62 (active)
CCS(=O)(=O)N(Cc1ccco1)Cc1cc2ccc(C)cc2nc1O	1.26
Cc1ccccc1CN1CCC(O)(c2ccc(Cl)c(C(F)(F)F)c2)CC1	1.14
O=C(Nc1ccc(N2CCNCC2)nc1)c1oc(-c2ccccc2)nc1C(F)(F)F	1.47
COc1ccc(-c2nn(C(C)C)c3ncnc(N)c23)cc1OC	1.01
Cc1ccc(S(=O)(=O)N2CCN(C(=O)c3cc(-c4ccccc4)[nH]n3)CC2)cc1	1.38
c1ccc(-c2cc(N3CCCCC3)c3ccccc3n2)nc1	1.08
Clc1ccc(CCNc2cc(-c3ccccc3)nc3ncnn23)cc1	1.3
Cc1cc2ccccc2n1CC(=O)N1C[C@@H](C(=O)N2CCCCC2)Oc2ccccc21	1.72 (active)
CC(C)(C)[C@H]1CC[C@H](CC2=C(O)C(=O)c3ccccc3C2=O)CC1	1.31
CCCCS(=O)(=O)Nc1ccc2cnn(C)c2c1	1.36
Cc1cc2nc(NC(=O)C(C)(C)C)nc(Cl)c2n1Cc1ccc(Cl)cc1	1.77 (active)
Cc1cccc(-c2nc(Nc3ccncn3)c3sccc3n2)n1	1.81 (active)
Cc1ccc(-c2cc(C(=O)Nc3cccnc3)c3cc(Br)ccc3n2)cc1	2.5 (active)
CS(=O)(=O)N1CCC(CCn2nc(Cc3cccc4ccccc34)c3c(N)ncnc32)CC1	1.95 (active)
